Reference: PubChem BioAssay (NCATS)
Records with an inconclusive call do not appear. Unmarked numbers belong to inactive results. The source made the active and inactive calls. Calls follow the shape of the dose curve; as a rule, active = well fitted inhibition curve with a large enough effect; inconclusive = small, poorly fitted or top-dose-only effect; inactive = no such curve, though single readings can be large or run the other way.

Test: BET inhibitor-based combinations targeting novel dependencies in MECOM-rearranged (r) AML: SET-2 cell line (AID 2202231);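 as to viability: plate controls were DMSO treated cells for no effect and wells without cells for full effect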
Details: SET-2 AML cells viability, CellTiter-Glo luminescence, 48 h; viability: hits give low values, concentration not given here
How it was run: (§1)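 Viability of cells (500 per well) is scored by luminescent CellTiter-Glo at 48 hr post-dosing. Eleven-point titrations are normalized to DMSO and empty controls and reduced to AUC values.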
Also: nearly all actives have a fitted effect of over 35% in size.
Potency is read from the fitted curve at half-maximal effect.

Q: With `C=CC(=O)Nc1ccc(F)c(-c2ncnc3[nH]cc(C(=O)OCC)c23)c1` as the molecule, how does the viability read?
A: 83.4%

Q: Which Potency does the source give for `CC(=O)C1CCC2C3CCC4=CC(=O)CCC4(C)C3CCC12C` (stereo not given) here?
A: 18.6 µM (active)

Q: Which viability does the source give for `O=C(Nc1cccc(C(F)(F)F)c1)c1cccc2cc(Oc3cc(CO)ncn3)ccc12` here?
A: 103%

Q: With `C=C1CCC[C@]2(C)C=C3OC(=O)C(C)=C3C[C@@H]12` as the molecule, how does the viability read?
A: 112%

Q: For `C[C@]12CC[C@@H]3c4ccc(O)cc4CC[C@H]3[C@@H]1C[C@@H](O)[C@@H]2O`, which viability is on record?
A: 109%

Q: For `c1ccc(CNCc2ccc(CN3CCCNCCNCCCNCC3)cc2)nc1`, which viability is on record?
A: 110%

Q: With `COC(=O)[C@H]1[C@@H](O)[C@@]2(O)c3c(OC)cc(O[C@@H]4O[C@@H]([C@@H](O)CO)CO[C@H]4OC)cc3O[C@@]2(c2ccc(OC)cc2)[C@@H]1c1ccccc1` as the molecule, how does the viability read?
A: 77.8%

Q: Which Potency does the source give for `O=C(NO)c1cnc(NC2(c3cccc(F)c3)CCCCC2)nc1` here?
A: 9.34 µM (active)

Q: With `CC1Oc2cc(cnc2N)-c2c(nn(C)c2C#N)CN(C)C(=O)c2ccc(F)cc21` (stereo not given) as the molecule, how does the viability read?
A: 105%

Q: For `O=C1NC(=O)[C@@H](c2cn3c4c(cccc24)CCC3)[C@@H]1c1c[nH]c2ccccc12`, which Potency is on record?
A: 1.32 µM (active)

Q: For `CC(C)(c1ccc(OCC(O)CO)cc1)c1ccc(OCC(O)CCl)cc1` (stereo not given), which viability is on record?
A: 60%

Q: For `CO[C@H]1/C=C/O[C@@]2(C)Oc3c(C)c(O)c4c(O)c(c(/C=N/N5CCN(C)CC5)c(O)c4c3C2=O)NC(=O)/C(C)=C\C=C\[C@H](C)[C@H](O)[C@@H](C)[C@@H](O)[C@@H](C)[C@H](OC(C)=O)[C@@H]1C`, which viability is on record?
A: 90.8%

Q: Which viability does the source give for `COC(=O)N(CC(=O)O)Cc1cccc(OCc2nc(-c3ccc(Cl)cc3)oc2C)c1` here?
A: 89%

Q: Which viability does the source give for `COc1ccc2c(c1)C(c1ccc(F)cc1)=C(CN1CCCC1)CO2` here?
A: 95.4%

Q: Which viability does the source give for `COC[C@@H](c1ccc(C(F)(F)F)cc1)N1CCN(C2(C)CCN(C(=O)c3c(C)ncnc3C)CC2)C[C@@H]1C` here?
A: 111%

Q: For `C=CC(=O)Nc1cc(N2CCN(CC)CC2)ccc1Nc1cc(N(C)C(=O)Nc2c(Cl)c(OC)cc(OC)c2Cl)ncn1`, which viability is on record?
A: 112%

Q: Which Potency does the source give for `OCCOc1ccc(/C(=C(/CCCl)c2ccccc2)c2ccccc2)cc1` here?
A: 16.6 µM (active)

Q: With `CC/C(=C(/c1ccc(/C=C/C(=O)O)cc1)c1ccc2[nH]ncc2c1)c1ccc(F)cc1Cl` as the molecule, how does the viability read?
A: 98.4%

Q: Which viability does the source give for `CCOc1ccc(Cc2cc([C@@H]3O[C@H](CO)[C@@H](O)[C@H](O)[C@H]3O)ccc2Cl)cc1` here?
A: 95%

Q: Which viability does the source give for `CONC(=O)Nc1ccc(-c2sc3c(c2CN(C)Cc2ccccc2)c(=O)n(-c2ccccc2)c(=O)n3Cc2c(F)cccc2F)cc1` here?
A: 104%

Q: Which viability does the source give for `COc1ccc2nc(S(=O)Cc3ncc(C)c(OC)c3C)[nH]c2c1` (stereo not given) here?
A: 95.9%

Q: With `CC[C@H]1OC(=O)[C@H](C)[C@@H](O[C@H]2C[C@@](C)(OC)[C@@H](O)[C@H](C)O2)[C@H](C)[C@@H](O[C@@H]2O[C@H](C)C[C@H](N(C)C)[C@H]2O)[C@](C)(O)C[C@@H](C)CN(C)[C@H](C)[C@@H](O)[C@]1(C)O` as the molecule, how does the Potency read?
A: 0.468 µM (active)

Q: For `CCOC(=O)[C@@]1(CCCCCCOc2ccc(Cl)cc2)CO1`, which viability is on record?
A: 92%

Q: With `[2H]C([2H])([2H])C(O)([C@@H](C)/C=C/[C@@H](C)[C@H]1CC[C@H]2/C(=C/C=C3C[C@@H](O)C[C@H](O)C3)CCC[C@]12C)C([2H])([2H])[2H]` as the molecule, how does the viability read?
A: 79.5%

Q: With `Cc1cc(O)c(-c2ccc([C@@H](C)CN)cc2)c2c1[nH]c(=O)c1sccc12` as the molecule, how does the Potency read?
A: 0.372 µM (active)

Q: With `O=C(O)CCCCN(CCc1ccccc1OCc1ccc(CCc2ccccc2)cc1)Cc1ccc(C(=O)O)cc1` as the molecule, how does the viability read?
A: 108%

Q: With `CC/C(=C(/CC)c1ccc(O)cc1)c1ccc(O)cc1` as the molecule, how does the Potency read?
A: 20.9 µM (active)

Test: BET inhibitor-based combinations targeting novel dependencies in MECOM-rearranged (r) AML: OCI-AML3 cell line (AID 2202232)
Details: CellTiter-Glo luminescence, 48 h; Potency: OCI-AML3 viability; series mostly up to 46 µM
How it was run: as §1

Q: For `O=c1cc(-c2cccc3c2Sc2ccccc2S3)oc(N2CCOCC2)c1`, which Potency is on record?
A: 13.2 µM (active)

Q: Which Potency does the source give for `CCc1ccc2nc(Nc3cc(Cc4ccccc4)nc(NC4CCC(O)CC4)n3)sc2c1` (stereo not given) here?
A: 18.6 µM (active)

Q: For `CC(C)C[C@H](NC(=O)c1cc2ccccc2s1)C(=O)N1CCN(C(=O)[C@H](CO)NS(=O)(=O)c2ccc(Cl)cc2Cl)CC1`, which Potency is on record?
A: 18.6 µM (active)

Q: For `CCCCC[C@H](O)C=C[C@H]1[C@H](O)CC(=O)[C@H]1CC=CCCCC(=O)O`, which Potency is on record?
A: 5.9 µM (active)

Q: With `CC(C)c1cnn2c(NCc3ccccc3)cc(NCCCCCCN)nc12` as the molecule, how does the Potency read?
A: 23.5 µM (active)

Q: Which Potency does the source give for `[O-][n+]1cccc(-c2nc3c(Cl)cccc3cc2[C@@H](Nc2ncnc3cccnc23)C(F)(F)F)c1` here?
A: 5.25 µM (active)

Q: For `N#CCC1(n2cc(-c3ncnc4[nH]ccc34)cn2)CN(C2CCN(C(=O)c3ccnc(C(F)(F)F)c3F)CC2)C1`, which Potency is on record?
A: 1.66 µM (active)

Q: With `Cc1cc(C)c(CNC(=O)c2cc(-c3ccc(N4CCN(C)CC4)nc3)cc3c2c(C)cn3C(C)C)c(=O)[nH]1` as the molecule, how does the Potency read?
A: 18.6 µM (active)

Q: Which Potency does the source give for `O=c1[nH]nc2c3c(cccc13)NC(CN1Cc3ccccc3C1)=N2` here?
A: 16.6 µM (active)

Q: For `CCOC(=O)c1c(CSc2ccccc2)n(C)c2cc(Br)c(O)c(CN(C)C)c12`, which Potency is on record?
A: 11.8 µM (active)

Q: Which Potency does the source give for `CN(C)CCCOc1ccc(-c2ccc3ncc4c(c3c2)n(C2CCOCC2)c(=O)n4C)cn1` here?
A: 7.23 µM (active)

Q: For `Cn1nccc1Nc1nccc(-c2cc3c(s2)C(C)(C)N(CCN2CCOCC2)C3=O)n1`, which Potency is on record?
A: 1.32 µM (active)

Q: Which Potency does the source give for `C[C@@H]1CC2C3C[C@H](F)C4=CC(=O)C=C[C@]4(C)[C@@]3(F)[C@@H](O)C[C@]2(C)[C@@]1(OC(=O)c1ccco1)C(=O)SCF` (stereo not given in full) here?
A: 20.9 µM (active)
